Experimental data as given in PubChem BioAssay (NCATS).
Inconclusive results are not listed. Unmarked numbers belong to inactive results. Active and inactive are the calls of the source. Calls come from the whole dose curve; as a rule, active = well fitted inhibition curve with a large enough effect; inconclusive = small, poorly fitted or top-dose-only effect; inactive = flat fitted curve, though single readings scatter.

Columns and labels:
HEK293 = test: Cytotoxic Profiling of Annotated Libraries Using Quantitative High-Throughput Screening (AID 1296008); conditions: Five cell lines viability, CellTiter-Glo ATP luminescence, 48-72 h; max response: stronger effect = lower value; for max response: % is set by controls: 0 for no effect and ±100 for the full control effect
How it was run: (§1)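 Cells exposed to compounds for 48 or 72 hr at 37 degrees Celsius. Viability read as ATP-coupled luminescence with CellTiter-Glo after 10 min at room temperature.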

HaCat = test: as above; conditions: Five cell lines viability, CellTiter-Glo ATP luminescence, 48-72 h; max response: stronger effect = lower value
How it was run: as §1

KB-3-1 = test: as above; conditions: Five cell lines viability, CellTiter-Glo ATP luminescence, 48-72 h; max response: stronger effect = lower value
How it was run: as §1

NIH3T3 = test: as above; conditions: Five cell lines viability, CellTiter-Glo ATP luminescence, 48-72 h; max response: stronger effect = lower value
How it was run: as §1

HB3 = test: qHTS profiling for inhibitors of Plasmodium falciparum proliferation (AID 504749); conditions: P. falciparum in erythrocytes, SYBR Green DNA, 72 h; series mostly up to 28.7 µM
How it was run: (§2)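 Readout was DNA-dye fluorescence from lysed cultures, ex 485/em 535 nm. Parasitized red cells had grown 72 h with compound; data scaled between 0.29 uM artemisinin and DMSO wells and corrected using vehicle-only plates.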

ICS = test: as above; conditions: P. falciparum in erythrocytes, SYBR Green DNA, 72 h; series mostly up to 28.7 µM
How it was run: as §2

JCK = test: as above; conditions: P. falciparum in erythrocytes, SYBR Green DNA, 72 h; series mostly up to 28.7 µM
How it was run: as §2

N140 = test: as above; conditions: P. falciparum in erythrocytes, SYBR Green DNA, 72 h; series mostly up to 28.7 µM
How it was run: as §2

P93_24 = test: as above; conditions: P. falciparum in erythrocytes, SYBR Green DNA, 72 h; series mostly up to 28.7 µM
How it was run: as §2

P94_40 = test: as above; conditions: P. falciparum in erythrocytes, SYBR Green DNA, 72 h; series mostly up to 28.7 µM
How it was run: as §2

PAD = test: as above; conditions: P. falciparum in erythrocytes, SYBR Green DNA, 72 h; series mostly up to 28.7 µM
How it was run: as §2

PC15 = test: as above; conditions: P. falciparum in erythrocytes, SYBR Green DNA, 72 h; series mostly up to 28.7 µM
How it was run: as §2

PC26 = test: as above; conditions: P. falciparum in erythrocytes, SYBR Green DNA, 72 h; series mostly up to 28.7 µM
How it was run: as §2

PC49 = test: as above; conditions: P. falciparum in erythrocytes, SYBR Green DNA, 72 h; series mostly up to 28.7 µM
How it was run: as §2

SC27B = test: as above; conditions: P. falciparum in erythrocytes, SYBR Green DNA, 72 h; series mostly up to 28.7 µM
How it was run: as §2

TAB109 = test: as above; conditions: P. falciparum in erythrocytes, SYBR Green DNA, 72 h; series mostly up to 28.7 µM
How it was run: as §2

TAB113 = test: as above; conditions: P. falciparum in erythrocytes, SYBR Green DNA, 72 h; series mostly up to 28.7 µM
How it was run: as §2

TAB165 = test: as above; conditions: P. falciparum in erythrocytes, SYBR Green DNA, 72 h; series mostly up to 28.7 µM
How it was run: as §2

W2 = test: as above; conditions: P. falciparum in erythrocytes, SYBR Green DNA, 72 h; series mostly up to 28.7 µM
How it was run: as §2
Note: nearly all actives have a fitted effect of over 60% in size.
Potency is the fitted concentration of half-maximal effect.

COc1ccc(Nc2cc(-c3cnc(N)nc3)nc(N3CCOCC3)n2)cn1
Potency (HEK293): 1870 nM (active)
Potency (HaCat): 2640 nM (active)
Potency (KB-3-1): 2960 nM (active)
Potency (NIH3T3): 3320 nM (active)

O=[N+]([O-])c1cn2c(n1)OC[C@@H](OCc1ccc(OC(F)(F)F)cc1)C2
max response (KB-3-1): -6.53%
max response (NIH3T3): -7.72%

Oc1ccc(-c2ccc(-c3cc(Nc4cccc(CNC5CC5)c4)n[nH]3)cc2)c(O)c1
Potency (HEK293): 1180 nM (active)
Potency (KB-3-1): 1320 nM (active)

COc1cc2c(cc1O)CCC1C2CC[C@@]2(C)C1CC[C@@H]2O (some centres not stated)
Potency (KB-3-1): 3320 nM (active)
Potency (NIH3T3): 4180 nM (active)

CCc1ccc(C(=O)Nc2cc(CN3CCN(C)CC3)cc(C(F)(F)F)c2)cc1C#Cc1cnc2ccnn2c1
Potency (KB-3-1): 8330 nM (active)

Cc1[nH]c(C=C2C(=O)Nc3ccccc32)c(C)c1CCC(=O)O
max response (HaCat): 0.623%
max response (KB-3-1): 3.92%
Potency (NIH3T3): 1480 nM (active)

C[C@H](NCc1ccc(OCc2cccc(F)c2)cc1)C(N)=O
Potency (KB-3-1): 9350 nM (active)
Potency (NIH3T3): 4180 nM (active)

NC(=NCCCCCCN=C(N)N=C(N)Nc1ccc(Cl)cc1)N=C(N)Nc1ccc(Cl)cc1
Potency (HEK293): 13200 nM (active)
Potency (KB-3-1): 8330 nM (active)

CC(C)[C@H](CO)Nc1nc(Nc2cccc(Cl)c2)c2ncn(C(C)C)c2n1
Potency (HaCat): 16600 nM (active)
Potency (NIH3T3): 10500 nM (active)

CC(C)n1cnc2c(NCCc3ccc(O)cc3)nc(-c3csc4ccccc34)nc21
max response (NIH3T3): -7.93%

CC(C)(C)c1nc2c3cc[nH]c(=O)c3c3cc(F)ccc3c2[nH]1
Potency (HaCat): 6620 nM (active)
max response (KB-3-1): -11.6%

C[C@]12CC[C@@H]3c4ccc(O)cc4CC[C@H]3[C@H]1CC[C@H]2O
Potency (HEK293): 20900 nM (active)
Potency (KB-3-1): 11800 nM (active)

CCc1cnn2c(NCc3ccc[n+]([O-])c3)cc(N3CCCC[C@@H]3CCO)nc12
Potency (NIH3T3): 105 nM (active)

C[C@H]1[C@@H](OC(=O)CCC(=O)O)O[C@@H]2O[C@@]3(C)CC[C@@H]4[C@H](C)CC[C@@H]1[C@@]24OO3
Potency (HEK293): 2350 nM (active)
Potency (KB-3-1): 18700 nM (active)
Potency (NIH3T3): 20900 nM (active)

Cc1cnn(C)c1C(=O)Nc1cc(Nc2ccc3c(C=Cc4ccccn4)n[nH]c3c2)ccc1F
Potency (HEK293): 3720 nM (active)
Potency (NIH3T3): 13200 nM (active)

CCC(C(=O)O)C1CCC(C)C(C(C)C(O)C(C)C(=O)C(CC)C2OC3(C=CC(O)[C@@]4(CC[C@](C)(C5CC[C@@](O)(CC)C(C)O5)O4)O3)C(C)CC2C)O1 (some centres not stated)
Potency (HB3): 891 nM (active)
Potency (ICS): 1000 nM (active)
Potency (JCK): 4470 nM (active)
Potency (N140): 891 nM (active)
Potency (P93_24): 891 nM (active)
Potency (P94_40): 501 nM (active)
Potency (PAD): 1410 nM (active)
Potency (PC15): 2000 nM (active)
Potency (PC26): 478 nM (active)
Potency (PC49): 2510 nM (active)
Potency (SC27B): 794 nM (active)
Potency (TAB109): 1000 nM (active)
Potency (TAB113): 891 nM (active)
Potency (TAB165): 708 nM (active)
Potency (W2): 757 nM (active)
Potency (HEK293): 1180 nM (active)
Potency (NIH3T3): 8330 nM (active)

CC(C=CC1=C(C)CCCC1(C)C)=CC=CC(C)=CC(=O)Nc1ccc(O)cc1
Potency (HEK293): 6790 nM (active)
Potency (KB-3-1): 38200 nM (active)
Potency (NIH3T3): 48100 nM (active)

CC(C)Oc1ccc(C(=O)N[C@H](CNC(=O)CN(C)C)Cc2ccc(-c3cn4cccc([C@H](C)O)c4n3)cc2)cc1Cl
Potency (HEK293): 372 nM (active)
Potency (KB-3-1): 332 nM (active)

COc1cc(OC)c(C=CS(=O)(=O)Cc2ccc(OC)c(NCC(=O)O)c2)c(OC)c1
Potency (HEK293): 118 nM (active)
max response (HaCat): 3.08%
Potency (NIH3T3): 105 nM (active)

CN[C@H](CC(C)C)C(=O)N[C@H]1C(=O)N[C@@H](CC(N)=O)C(=O)N[C@@H]2C(=O)N[C@H]3C(=O)N[C@H](C(=O)N[C@H](C(=O)O)c4cc(O)cc(O)c4-c4cc3ccc4O)[C@H](O)c3ccc(c(Cl)c3)Oc3cc2cc(c3O[C@@H]2O[C@H](CO)[C@@H](O)[C@H](O)[C@@H]2O[C@H]2C[C@](C)(N)[C@H](O)[C@H](C)O2)Oc2ccc(cc2Cl)[C@H]1O
outcome (HaCat): inactive
max response (KB-3-1): 5.98%
max response (NIH3T3): -4.89%

CC[C@]12C=CCN3CC[C@@]4(c5cc([C@@]6(C(=O)OC)C[C@H]7C[C@@H](C(C)(F)F)CN(Cc8c6[nH]c6ccccc86)C7)c(OC)cc5N(C)[C@H]4[C@@](O)(C(=O)OC)[C@H]1OC(C)=O)[C@@H]32
max response (HaCat): -0.147%
Potency (KB-3-1): 10.5 nM (active)

CCCNC(=O)[C@H]1O[C@H]1C(=O)N[C@H](C(=O)N1CCC[C@@H]1C(=O)OC)C(C)CC (some centres not stated)
outcome (HaCat): inactive
